Consider one compound from ChEMBL document CHEMBL2218924, “A broad activity screen in support of a chemogenomic map for kinase signalling research and drug discovery” (Biochem J, 2013).

For experiment [1], the target named is T1, Ephrin type-A receptor 3 (Homo sapiens) (UniProt P29320).
T1 sequence (whole entry): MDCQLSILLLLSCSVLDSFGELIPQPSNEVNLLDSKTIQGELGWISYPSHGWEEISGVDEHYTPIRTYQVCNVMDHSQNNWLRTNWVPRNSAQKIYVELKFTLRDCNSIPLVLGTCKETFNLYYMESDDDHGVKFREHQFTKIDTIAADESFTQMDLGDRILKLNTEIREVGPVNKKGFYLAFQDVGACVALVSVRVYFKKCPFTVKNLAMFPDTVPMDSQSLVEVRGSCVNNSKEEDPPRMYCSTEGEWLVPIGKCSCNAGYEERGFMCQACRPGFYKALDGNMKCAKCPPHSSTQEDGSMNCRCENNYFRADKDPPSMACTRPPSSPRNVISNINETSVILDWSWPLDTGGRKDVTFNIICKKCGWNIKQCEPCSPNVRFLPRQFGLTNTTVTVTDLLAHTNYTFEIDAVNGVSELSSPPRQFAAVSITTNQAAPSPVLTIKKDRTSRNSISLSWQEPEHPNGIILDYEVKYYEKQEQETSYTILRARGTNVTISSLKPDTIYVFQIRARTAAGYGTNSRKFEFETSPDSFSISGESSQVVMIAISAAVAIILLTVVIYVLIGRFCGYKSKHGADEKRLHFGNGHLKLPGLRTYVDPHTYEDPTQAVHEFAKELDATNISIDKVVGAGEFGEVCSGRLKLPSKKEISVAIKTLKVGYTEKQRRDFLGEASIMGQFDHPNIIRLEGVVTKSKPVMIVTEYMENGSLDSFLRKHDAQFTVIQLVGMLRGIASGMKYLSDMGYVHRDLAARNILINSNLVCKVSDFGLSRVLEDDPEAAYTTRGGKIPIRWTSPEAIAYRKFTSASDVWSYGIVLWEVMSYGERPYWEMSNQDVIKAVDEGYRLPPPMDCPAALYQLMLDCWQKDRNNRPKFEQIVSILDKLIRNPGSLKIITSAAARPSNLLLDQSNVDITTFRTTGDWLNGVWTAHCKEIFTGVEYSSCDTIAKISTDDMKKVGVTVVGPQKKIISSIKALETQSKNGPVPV
The conditions noted are these: at 10 µM.

The target in experiment [2] is Ephrin type-A receptor 4 (Homo sapiens) (UniProt P54764). The conditions noted are these: at 1 µM.
Experiment [3] has the same target. The conditions noted are these: at 10 µM.
For experiment [4], the target named is Ephrin type-A receptor 5 (Homo sapiens) (UniProt P54756). The conditions noted are these: at 1 µM.
Experiment [5] has the same target. The conditions noted are these: at 10 µM.
For experiment [6], the target named is Ephrin type-A receptor 7 (Homo sapiens) (UniProt Q15375). Particulars: at 1 µM; call rule not given here.
Experiment [7] shares this target. Particulars: at 10 µM.
Experiment [8] addresses T2, Ephrin type-B receptor 1 (Homo sapiens) (UniProt P54762).
T2 sequence (whole entry): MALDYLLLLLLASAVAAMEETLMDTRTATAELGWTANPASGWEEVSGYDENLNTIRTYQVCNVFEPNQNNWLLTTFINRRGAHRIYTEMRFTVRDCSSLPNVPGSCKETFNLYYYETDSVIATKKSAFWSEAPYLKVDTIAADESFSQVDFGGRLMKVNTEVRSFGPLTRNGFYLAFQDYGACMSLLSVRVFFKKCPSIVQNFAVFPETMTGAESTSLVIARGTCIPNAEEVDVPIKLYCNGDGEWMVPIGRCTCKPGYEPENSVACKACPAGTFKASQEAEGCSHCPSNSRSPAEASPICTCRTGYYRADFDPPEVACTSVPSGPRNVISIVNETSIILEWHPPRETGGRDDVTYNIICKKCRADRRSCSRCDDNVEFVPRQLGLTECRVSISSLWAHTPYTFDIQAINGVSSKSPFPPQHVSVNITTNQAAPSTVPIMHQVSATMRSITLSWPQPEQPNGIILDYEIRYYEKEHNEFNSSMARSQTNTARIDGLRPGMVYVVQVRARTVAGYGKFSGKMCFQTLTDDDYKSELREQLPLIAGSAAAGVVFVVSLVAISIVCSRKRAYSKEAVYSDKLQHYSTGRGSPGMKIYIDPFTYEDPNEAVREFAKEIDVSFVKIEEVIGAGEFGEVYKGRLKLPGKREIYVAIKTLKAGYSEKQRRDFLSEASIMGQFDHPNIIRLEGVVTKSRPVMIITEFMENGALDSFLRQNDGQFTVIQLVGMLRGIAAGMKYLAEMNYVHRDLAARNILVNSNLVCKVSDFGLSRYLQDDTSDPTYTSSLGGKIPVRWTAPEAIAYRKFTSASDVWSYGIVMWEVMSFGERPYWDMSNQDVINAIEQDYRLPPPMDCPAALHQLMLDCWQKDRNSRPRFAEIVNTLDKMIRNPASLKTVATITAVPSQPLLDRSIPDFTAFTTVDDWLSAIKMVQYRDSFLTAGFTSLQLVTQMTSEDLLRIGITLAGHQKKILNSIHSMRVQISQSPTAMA
The conditions noted are these: at 1 µM.

Experiment [9] concerns the target T2, Ephrin type-B receptor 1 (Homo sapiens). Particulars: at 10 µM.
The target in experiment [10] is T3, Ephrin type-B receptor 2 (Homo sapiens) (UniProt P29323).
T3 sequence (whole entry): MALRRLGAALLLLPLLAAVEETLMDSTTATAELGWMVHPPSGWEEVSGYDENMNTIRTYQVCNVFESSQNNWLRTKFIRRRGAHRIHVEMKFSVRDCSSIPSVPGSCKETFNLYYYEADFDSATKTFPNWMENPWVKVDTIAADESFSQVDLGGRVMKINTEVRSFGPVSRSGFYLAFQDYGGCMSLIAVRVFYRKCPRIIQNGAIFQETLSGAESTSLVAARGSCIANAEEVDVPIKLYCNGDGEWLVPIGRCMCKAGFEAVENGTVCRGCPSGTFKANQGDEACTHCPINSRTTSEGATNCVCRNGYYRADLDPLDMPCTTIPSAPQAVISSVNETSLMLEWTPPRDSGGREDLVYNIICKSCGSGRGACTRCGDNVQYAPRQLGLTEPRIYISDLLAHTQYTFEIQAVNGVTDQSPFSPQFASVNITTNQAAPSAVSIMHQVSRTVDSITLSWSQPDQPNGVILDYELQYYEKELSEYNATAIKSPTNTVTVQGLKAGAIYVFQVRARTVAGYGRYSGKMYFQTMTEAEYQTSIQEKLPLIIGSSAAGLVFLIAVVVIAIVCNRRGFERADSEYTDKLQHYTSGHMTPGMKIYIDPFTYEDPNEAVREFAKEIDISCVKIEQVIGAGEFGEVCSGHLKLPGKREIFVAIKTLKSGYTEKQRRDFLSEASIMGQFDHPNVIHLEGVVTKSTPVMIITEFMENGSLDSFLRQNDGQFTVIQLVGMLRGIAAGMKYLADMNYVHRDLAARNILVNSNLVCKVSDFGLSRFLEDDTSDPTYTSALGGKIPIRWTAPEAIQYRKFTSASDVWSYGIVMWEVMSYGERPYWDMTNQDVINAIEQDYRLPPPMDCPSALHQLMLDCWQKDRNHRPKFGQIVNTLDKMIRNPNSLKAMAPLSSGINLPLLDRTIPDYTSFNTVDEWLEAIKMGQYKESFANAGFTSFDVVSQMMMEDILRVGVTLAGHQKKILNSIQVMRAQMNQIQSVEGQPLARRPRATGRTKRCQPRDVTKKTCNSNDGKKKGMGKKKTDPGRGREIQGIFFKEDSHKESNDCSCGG
The conditions noted are these: at 1 µM.

Experiment [11] has as its target T3, Ephrin type-B receptor 2 (Homo sapiens). Particulars: at 10 µM.
The target of experiment [12] is T4, Ephrin type-B receptor 3 (Homo sapiens) (UniProt P54753).
T4 sequence (whole entry): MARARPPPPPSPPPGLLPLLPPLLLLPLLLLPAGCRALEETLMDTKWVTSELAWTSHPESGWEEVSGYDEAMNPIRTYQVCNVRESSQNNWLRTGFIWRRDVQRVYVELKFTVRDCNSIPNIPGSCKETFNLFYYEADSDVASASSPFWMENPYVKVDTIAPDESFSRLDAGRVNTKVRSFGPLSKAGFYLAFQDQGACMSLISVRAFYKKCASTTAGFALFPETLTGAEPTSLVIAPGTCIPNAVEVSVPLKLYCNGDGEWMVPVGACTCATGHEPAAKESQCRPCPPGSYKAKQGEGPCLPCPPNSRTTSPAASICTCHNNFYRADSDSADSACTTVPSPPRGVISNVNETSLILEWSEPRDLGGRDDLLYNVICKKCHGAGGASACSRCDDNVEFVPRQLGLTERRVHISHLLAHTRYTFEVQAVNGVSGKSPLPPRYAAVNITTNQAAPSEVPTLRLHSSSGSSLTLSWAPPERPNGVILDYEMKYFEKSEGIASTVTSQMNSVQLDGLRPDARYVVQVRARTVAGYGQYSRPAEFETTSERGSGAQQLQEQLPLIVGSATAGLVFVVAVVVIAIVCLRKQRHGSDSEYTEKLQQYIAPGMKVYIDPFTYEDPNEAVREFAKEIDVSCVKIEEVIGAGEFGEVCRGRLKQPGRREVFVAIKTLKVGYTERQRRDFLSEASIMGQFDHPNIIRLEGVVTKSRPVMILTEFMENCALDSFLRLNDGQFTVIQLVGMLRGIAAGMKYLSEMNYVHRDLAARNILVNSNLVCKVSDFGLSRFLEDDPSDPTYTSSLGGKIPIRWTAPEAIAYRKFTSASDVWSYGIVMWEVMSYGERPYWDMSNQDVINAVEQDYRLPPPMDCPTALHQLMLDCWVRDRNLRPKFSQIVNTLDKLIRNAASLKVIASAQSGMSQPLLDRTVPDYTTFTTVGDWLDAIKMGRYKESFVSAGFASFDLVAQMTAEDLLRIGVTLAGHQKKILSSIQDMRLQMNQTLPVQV
Particulars: at 1 µM.

Experiment [13] addresses T4, Ephrin type-B receptor 3 (Homo sapiens). The conditions noted are these: at 10 µM.
In experiment [14] the target is T5, Ephrin type-B receptor 4 (Homo sapiens) (UniProt P54760).
T5 sequence (whole entry): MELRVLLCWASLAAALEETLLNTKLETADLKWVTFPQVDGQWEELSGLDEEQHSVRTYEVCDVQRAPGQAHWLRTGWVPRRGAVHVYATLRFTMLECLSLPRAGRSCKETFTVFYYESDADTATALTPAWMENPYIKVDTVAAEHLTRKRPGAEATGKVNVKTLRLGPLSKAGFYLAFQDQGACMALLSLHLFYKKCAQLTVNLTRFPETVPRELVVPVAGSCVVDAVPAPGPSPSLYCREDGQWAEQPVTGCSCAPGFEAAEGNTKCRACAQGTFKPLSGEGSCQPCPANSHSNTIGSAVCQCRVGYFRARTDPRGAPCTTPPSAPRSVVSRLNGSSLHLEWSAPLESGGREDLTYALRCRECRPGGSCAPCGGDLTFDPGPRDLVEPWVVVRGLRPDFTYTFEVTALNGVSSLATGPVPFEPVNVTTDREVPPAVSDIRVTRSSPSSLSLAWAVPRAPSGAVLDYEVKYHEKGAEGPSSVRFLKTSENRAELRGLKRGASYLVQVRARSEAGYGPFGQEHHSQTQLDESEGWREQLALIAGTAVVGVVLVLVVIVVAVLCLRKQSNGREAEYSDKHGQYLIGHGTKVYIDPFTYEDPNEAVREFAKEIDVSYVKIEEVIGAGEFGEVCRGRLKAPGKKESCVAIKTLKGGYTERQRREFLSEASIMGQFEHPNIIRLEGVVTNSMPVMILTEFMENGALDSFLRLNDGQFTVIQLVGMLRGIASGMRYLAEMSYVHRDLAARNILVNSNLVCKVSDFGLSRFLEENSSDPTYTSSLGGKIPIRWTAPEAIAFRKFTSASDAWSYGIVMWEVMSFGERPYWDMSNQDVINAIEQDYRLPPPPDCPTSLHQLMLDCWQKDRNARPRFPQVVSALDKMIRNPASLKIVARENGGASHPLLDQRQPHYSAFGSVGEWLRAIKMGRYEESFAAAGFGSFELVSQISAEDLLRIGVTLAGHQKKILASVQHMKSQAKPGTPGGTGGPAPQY
Particulars: at 1 µM.

For experiment [15], the target named is T5, Ephrin type-B receptor 4 (Homo sapiens). The conditions noted are these: at 10 µM.
Experiment [16] has as its target Receptor tyrosine-protein kinase erbB-4 (Homo sapiens) (UniProt Q15303). The conditions noted are these: at 1 µM.
Experiment [17] shares this target. Particulars: at 10 µM.
Experiment [18] concerns the target Focal adhesion kinase 1 (Homo sapiens) (UniProt Q05397). The conditions noted are these: at 1 µM.

Molecules are shown by their SMILES.

Ephrin type-A receptor 5 (Homo sapiens), sequence (P54756 whole entry): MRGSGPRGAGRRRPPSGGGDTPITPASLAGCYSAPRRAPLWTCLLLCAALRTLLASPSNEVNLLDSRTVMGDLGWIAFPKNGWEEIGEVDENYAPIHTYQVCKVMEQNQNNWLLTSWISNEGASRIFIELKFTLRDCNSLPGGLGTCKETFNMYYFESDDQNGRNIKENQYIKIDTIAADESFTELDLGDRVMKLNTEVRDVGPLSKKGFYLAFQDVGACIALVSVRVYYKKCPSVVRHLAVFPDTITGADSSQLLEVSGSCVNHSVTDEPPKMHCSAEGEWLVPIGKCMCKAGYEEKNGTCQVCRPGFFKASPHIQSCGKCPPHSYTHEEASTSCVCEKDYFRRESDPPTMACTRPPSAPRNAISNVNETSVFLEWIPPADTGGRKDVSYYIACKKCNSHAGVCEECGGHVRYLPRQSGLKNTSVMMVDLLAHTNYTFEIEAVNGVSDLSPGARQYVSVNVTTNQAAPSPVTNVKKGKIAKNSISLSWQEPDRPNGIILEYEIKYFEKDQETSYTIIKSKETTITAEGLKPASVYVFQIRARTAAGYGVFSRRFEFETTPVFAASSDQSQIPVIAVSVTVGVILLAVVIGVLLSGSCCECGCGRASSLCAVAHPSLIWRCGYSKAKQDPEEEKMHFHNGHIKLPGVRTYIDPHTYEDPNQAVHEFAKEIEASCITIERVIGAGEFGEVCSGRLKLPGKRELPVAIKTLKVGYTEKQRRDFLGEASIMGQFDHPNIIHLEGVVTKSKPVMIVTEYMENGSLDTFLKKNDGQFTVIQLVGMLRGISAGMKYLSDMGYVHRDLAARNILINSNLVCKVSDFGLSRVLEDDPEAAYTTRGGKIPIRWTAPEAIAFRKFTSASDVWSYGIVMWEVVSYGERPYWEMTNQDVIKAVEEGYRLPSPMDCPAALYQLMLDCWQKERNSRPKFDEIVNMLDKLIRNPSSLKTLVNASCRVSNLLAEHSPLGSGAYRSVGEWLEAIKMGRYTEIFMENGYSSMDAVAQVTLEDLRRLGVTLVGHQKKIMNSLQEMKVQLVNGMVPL
Receptor tyrosine-protein kinase erbB-4 (Homo sapiens), sequence (Q15303 whole entry): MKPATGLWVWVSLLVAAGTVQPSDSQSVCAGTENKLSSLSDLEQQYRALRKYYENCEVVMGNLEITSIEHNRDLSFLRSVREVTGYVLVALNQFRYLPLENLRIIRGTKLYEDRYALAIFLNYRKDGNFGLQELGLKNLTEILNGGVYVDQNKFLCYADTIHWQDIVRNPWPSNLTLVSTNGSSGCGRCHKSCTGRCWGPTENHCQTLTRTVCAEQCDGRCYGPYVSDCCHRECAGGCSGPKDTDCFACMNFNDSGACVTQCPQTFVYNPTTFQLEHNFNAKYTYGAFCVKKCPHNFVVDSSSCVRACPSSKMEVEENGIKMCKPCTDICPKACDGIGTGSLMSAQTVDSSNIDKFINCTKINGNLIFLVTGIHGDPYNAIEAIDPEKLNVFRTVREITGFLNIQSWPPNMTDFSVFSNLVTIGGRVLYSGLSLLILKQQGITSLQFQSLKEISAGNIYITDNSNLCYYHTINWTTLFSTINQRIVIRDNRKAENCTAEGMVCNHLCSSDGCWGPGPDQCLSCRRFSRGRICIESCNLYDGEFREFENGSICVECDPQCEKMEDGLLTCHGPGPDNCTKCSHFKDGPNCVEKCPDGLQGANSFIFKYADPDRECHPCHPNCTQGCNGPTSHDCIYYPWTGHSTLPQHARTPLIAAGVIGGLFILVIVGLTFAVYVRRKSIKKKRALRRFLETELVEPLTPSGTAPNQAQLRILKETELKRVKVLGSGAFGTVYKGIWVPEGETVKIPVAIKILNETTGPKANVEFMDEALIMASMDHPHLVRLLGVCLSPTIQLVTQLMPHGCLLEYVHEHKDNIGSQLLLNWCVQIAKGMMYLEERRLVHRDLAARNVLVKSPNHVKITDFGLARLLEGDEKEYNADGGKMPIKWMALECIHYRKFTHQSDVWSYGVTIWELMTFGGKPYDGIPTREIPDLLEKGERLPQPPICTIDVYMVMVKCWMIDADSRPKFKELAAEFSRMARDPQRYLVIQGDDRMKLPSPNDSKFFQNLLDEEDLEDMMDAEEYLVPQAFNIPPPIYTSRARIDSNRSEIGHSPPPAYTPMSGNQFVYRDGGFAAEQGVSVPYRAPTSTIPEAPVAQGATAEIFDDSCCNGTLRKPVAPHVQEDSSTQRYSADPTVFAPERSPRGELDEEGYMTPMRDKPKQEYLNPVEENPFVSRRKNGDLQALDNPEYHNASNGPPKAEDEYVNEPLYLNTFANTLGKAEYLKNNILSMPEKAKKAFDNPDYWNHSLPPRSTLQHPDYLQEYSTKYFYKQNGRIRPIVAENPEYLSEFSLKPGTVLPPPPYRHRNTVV
Ephrin type-A receptor 7 (Homo sapiens), sequence (Q15375 28-998 limits assumed): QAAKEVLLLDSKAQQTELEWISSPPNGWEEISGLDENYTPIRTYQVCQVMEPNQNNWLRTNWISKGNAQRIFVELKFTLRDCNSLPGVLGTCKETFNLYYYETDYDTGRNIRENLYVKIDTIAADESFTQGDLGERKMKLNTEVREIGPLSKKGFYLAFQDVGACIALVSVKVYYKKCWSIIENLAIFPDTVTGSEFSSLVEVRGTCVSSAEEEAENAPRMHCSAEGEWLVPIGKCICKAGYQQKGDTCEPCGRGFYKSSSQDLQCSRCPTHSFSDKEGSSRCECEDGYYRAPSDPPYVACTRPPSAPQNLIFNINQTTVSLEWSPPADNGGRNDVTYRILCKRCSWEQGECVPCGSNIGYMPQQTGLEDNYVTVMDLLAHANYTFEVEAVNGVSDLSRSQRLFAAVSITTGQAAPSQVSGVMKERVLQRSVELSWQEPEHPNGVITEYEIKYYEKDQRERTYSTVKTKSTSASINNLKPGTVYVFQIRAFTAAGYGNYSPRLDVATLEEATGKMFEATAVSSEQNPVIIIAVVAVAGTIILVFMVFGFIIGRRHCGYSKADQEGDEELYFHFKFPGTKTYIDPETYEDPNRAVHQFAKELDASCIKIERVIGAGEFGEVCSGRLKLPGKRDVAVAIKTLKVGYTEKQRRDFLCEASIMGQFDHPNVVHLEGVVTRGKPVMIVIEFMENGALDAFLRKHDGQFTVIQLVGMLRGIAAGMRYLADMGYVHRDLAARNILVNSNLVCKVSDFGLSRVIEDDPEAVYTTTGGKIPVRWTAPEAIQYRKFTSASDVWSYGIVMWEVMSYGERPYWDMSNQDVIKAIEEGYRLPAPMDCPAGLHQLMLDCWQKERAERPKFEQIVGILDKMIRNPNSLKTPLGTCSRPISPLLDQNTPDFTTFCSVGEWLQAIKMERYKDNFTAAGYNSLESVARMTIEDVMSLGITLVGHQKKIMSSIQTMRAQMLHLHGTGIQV
Ephrin type-A receptor 4 (Homo sapiens), sequence (P54764 whole entry): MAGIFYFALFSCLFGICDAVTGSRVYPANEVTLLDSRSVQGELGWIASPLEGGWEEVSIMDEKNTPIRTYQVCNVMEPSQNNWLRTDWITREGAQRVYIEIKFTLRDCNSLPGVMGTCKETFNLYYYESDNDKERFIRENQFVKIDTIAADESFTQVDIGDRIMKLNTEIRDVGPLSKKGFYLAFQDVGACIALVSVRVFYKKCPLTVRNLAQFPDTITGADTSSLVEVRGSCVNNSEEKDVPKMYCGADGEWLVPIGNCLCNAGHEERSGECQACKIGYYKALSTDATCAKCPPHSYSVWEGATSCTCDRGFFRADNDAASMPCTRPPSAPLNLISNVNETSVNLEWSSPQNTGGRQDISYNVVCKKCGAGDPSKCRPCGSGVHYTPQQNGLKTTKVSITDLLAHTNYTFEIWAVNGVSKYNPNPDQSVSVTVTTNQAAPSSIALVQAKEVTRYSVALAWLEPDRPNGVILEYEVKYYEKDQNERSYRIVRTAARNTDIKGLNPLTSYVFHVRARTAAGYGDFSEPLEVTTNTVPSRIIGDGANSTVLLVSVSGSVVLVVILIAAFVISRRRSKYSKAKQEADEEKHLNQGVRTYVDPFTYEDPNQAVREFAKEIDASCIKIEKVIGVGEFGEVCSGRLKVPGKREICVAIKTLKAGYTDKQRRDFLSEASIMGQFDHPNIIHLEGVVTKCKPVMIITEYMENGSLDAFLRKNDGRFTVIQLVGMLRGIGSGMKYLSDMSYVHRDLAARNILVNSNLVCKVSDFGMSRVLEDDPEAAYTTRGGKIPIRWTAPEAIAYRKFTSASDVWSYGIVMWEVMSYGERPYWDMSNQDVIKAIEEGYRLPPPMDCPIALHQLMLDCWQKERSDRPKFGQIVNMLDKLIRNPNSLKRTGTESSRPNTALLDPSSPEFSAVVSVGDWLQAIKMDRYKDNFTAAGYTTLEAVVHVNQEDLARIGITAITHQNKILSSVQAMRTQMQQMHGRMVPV

What is called residual activity is the signal under treatment as a percentage of the control signal. As for `CCCCc1c(-c2ccc(OC)cc2)[nH]c2nccnc12`, the residual activity in [1] was determined as 49%; in [2], 108%; in experiment [3] it was 105%; in experiment [4], 100%; in experiment [5], 83%; in experiment [6], 77%. For the same compound, the residual activity in [7] was 73%; in [8], 61%; in experiment [9], 61%; in [10], 101%; in [11], 89%; in experiment [12] it was 121% (inactive). The residual activity in experiment [13] was found to be 109%; in experiment [14], 78%; in experiment [15], 81%; in experiment [16], 120%; in experiment [17] it was 102%; in experiment [18] it was 67%.
